Data on ten molecules can be found in PubChem BioAssay.

The target of assay [1] is ATP-dependent translocase ABCB1 (Homo sapiens) (UniProt P08183). As to the kind of experiment: P-glycoprotein substrate transport blockade – cell-based (AID 377; in the data active = fluorescence slope change above about 50%). The settings on record: MDR1-expressing cells, fluorescent substrate accumulation slope; stronger effect = higher value; concentration not given here.
The subject of assay [2] is Aerobactin synthetase IucA (Klebsiella pneumoniae). Briefly: inhibition of K. pneumoniae IucA enzyme – biochemical, Tocris library, absorbance (AID 1345561).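 Also: 100% = enzyme without compound and 0% = no enzyme.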 Conditions: purified IucA enzyme assay, absorbance (OD) read-out; stronger effect = lower value;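 tested at 8 µM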.
Assay [3] in a line: chitosan synthesis blockers in C. neoformans – flow cytometry, Cibacron Brilliant Red staining (AID 1347148).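 Also: compound exposure lasted three days at 37 degrees C.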 The settings on record: Cryptococcus neoformans chitosan, stronger effect = lower value; at 99.1 µM unless noted. A general note: A flow cytometer gives signals particle by particle.
Assay [4] concerns Neuropilin-2 / VEGF-C interaction (human). As to the kind of experiment: small molecules blocking Neuropilin-2/VEGF-C interaction – biochemical, microplate binding format, z-score (AID 743281). The settings on record: microplate NRP2/VEGF-C binding assay; stronger effect = lower value.
A short description of assay [5]: viability loss in pontine glioma line – cell-based, SU-DIPG-IV, MIPE4.0, CellTiter-Glo, qHTS, dose response (AID 1347063; cut-off not given, nearly all actives have AC50 up to about 30 µM;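 also: compound exposure lasted 48 hours before the viability readout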). The settings on record: CellTiter-Glo ATP luminescence.
Assay [6] is described as follows: viability loss in pontine glioma line – cell-based, SU-DIPG-XIII, MIPE5.0, CellTiter-Glo, qHTS, dose response (AID 1347064; cut-off not given, nearly all actives have AC50 up to about 23 µM;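 as to AC50: cells exposed to compound for 48 hours before the viability read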). Conditions: CellTiter-Glo ATP luminescence. A general note: Cellular ATP, detected with luciferase, serves as a proxy for viable cell number.
The nature of assay [7]: antimalarial activity against Dd2 strain (AID 2302;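 active = growth inhibition above 50% at the single 2 µM test dose, taken to imply half-maximal potency below 2 µM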;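 also: 0% = DMSO untreated growth and 100% = chloroquine plus artemisinin killed control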). Conditions: P. falciparum Dd2 in RBCs, LDH growth readout, 72 h; at 2 µM; stronger effect = higher value.
For assay [8], the target named is L-lactate dehydrogenase (Plasmodium falciparum (isolate CDC / Honduras)) (UniProt Q27743). Briefly: PfLDH activity inhibition – cell lysate, 3D7 strain, counter-screen for P. falciparum growth inhibition project (AID 2304).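 Also: 0% = vehicle and 100% = reference inhibitor.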 Conditions: P. falciparum 3D7 crude extract, LDH APAD/NBT absorbance; at 2 µM; stronger effect = higher value.
The nature of assay [9]: inhibition of 3D7 malaria parasite growth – strain 3D7 (AID 2306).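 Also: 0% = DMSO wells and 100% = chloroquine plus artemisinin control wells.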 Conditions: P. falciparum 3D7 erythrocytic growth, LDH absorbance, 72 h; at 2 µM; stronger effect = higher value.
Assay [10] can be described thus: P. berghei load reduction in hepatocytes – cell-based, HepG2, luciferase luminescence, HepG2 viability, primary screen (AID 624349; in the data active = parasite load remaining mostly below about 12%, no sharp cut-off; inactive = mostly above about 10%;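 also: 100% = mean of DMSO negative control wells on the same plate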). Conditions: P. berghei liver stage in HepG2, luciferase luminescence, concentration not given here; parasite load remaining: stronger effect = lower value; viability: measured here: HepG2 viability without parasites.
Assay [11] addresses Calcium-dependent protein kinase 1 (Plasmodium falciparum (isolate 3D7)) (UniProt P62344). Briefly: PfCDPK1 kinase inhibitors, biochemical, TCAMS library (AID 1159585; cut-off not given, nearly all actives have IC50 up to about 0.98 µM;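 also: inhibitors leave more ATP so luminescence rises with inhibition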). The settings on record: recombinant PfCDPK1, Kinase-Glo ATP depletion luminescence.
For assay [12], the target named is Plasmodium falciparum protein kinase 6 (PK6, PF3D7_1337100) (UniProt Q8IDW1). As to the kind of experiment: PfPK6 kinase inhibitors, biochemical, TCAMS library (AID 1159586). The settings on record: recombinant PfPK6, Kinase-Glo ATP depletion luminescence.
In assay [13] the target is Protein kinase 7 (PK7), Plasmodium falciparum 3D7 (PF3D7_0213400) (UniProt Q7YTF7). As to the kind of experiment: inhibition of Plasmodium PK7 catalytic activity – biochemical, TCAMS antimalarial set, Kinase-Glo luminescence (AID 1159587). The settings on record: recombinant PfPK7, Kinase-Glo ATP depletion luminescence.

Where “and” joins values, the source holds several entries; their conditions need not be identical. Identical values can stand only once. Records with an inconclusive call do not appear. For part of these data: Entries with a potency or affinity are not part of this list. Calls of active or inactive are those of the source. Unless noted, no rule for the calls is given here.

Sequence of Plasmodium falciparum protein kinase 6 (PK6, PF3D7_1337100) (Q8IDW1 1-305): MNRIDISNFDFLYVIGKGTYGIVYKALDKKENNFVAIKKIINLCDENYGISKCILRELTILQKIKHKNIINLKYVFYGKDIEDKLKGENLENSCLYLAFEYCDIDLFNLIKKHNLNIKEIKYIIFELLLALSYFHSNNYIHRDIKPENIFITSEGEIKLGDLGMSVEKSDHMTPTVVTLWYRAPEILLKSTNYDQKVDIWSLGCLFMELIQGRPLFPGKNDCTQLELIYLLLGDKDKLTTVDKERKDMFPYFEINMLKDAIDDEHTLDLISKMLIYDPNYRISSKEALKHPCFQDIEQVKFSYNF
Sequence of ATP-dependent translocase ABCB1 (Homo sapiens) (P08183 whole entry, looked up): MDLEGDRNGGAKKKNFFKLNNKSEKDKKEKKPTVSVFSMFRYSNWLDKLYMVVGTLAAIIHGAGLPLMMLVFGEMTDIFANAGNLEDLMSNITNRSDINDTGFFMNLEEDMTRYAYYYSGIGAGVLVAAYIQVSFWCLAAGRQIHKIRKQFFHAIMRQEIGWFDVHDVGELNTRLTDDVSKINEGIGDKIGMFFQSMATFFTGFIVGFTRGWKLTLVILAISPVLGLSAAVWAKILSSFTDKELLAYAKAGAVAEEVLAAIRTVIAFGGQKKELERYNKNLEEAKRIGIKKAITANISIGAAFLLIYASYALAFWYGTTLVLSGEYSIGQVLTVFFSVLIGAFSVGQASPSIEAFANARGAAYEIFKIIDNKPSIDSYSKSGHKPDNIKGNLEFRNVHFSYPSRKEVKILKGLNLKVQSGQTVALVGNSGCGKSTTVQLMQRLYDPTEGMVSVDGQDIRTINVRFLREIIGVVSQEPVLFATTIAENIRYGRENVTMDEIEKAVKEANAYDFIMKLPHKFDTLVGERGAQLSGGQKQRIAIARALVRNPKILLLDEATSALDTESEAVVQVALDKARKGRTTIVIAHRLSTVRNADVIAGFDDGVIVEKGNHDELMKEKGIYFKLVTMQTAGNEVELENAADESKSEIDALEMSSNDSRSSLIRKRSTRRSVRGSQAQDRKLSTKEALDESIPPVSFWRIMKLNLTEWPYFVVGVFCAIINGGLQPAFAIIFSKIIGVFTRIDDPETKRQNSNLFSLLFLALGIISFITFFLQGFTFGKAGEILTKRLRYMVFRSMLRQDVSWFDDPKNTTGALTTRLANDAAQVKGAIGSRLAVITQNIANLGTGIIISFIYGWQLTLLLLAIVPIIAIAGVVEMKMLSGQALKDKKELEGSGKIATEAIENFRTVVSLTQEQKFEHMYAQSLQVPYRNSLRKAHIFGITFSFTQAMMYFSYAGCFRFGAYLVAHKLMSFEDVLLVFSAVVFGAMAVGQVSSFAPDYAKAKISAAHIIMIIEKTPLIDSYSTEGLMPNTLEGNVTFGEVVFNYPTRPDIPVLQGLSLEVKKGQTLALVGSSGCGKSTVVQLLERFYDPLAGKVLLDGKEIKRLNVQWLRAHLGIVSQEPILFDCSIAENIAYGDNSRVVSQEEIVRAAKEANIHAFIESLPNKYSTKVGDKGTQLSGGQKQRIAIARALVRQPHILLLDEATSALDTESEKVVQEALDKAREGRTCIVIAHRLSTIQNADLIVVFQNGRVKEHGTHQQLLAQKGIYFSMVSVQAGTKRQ
Sequence of Calcium-dependent protein kinase 1 (Plasmodium falciparum (isolate 3D7)) (P62344 whole entry, looked up): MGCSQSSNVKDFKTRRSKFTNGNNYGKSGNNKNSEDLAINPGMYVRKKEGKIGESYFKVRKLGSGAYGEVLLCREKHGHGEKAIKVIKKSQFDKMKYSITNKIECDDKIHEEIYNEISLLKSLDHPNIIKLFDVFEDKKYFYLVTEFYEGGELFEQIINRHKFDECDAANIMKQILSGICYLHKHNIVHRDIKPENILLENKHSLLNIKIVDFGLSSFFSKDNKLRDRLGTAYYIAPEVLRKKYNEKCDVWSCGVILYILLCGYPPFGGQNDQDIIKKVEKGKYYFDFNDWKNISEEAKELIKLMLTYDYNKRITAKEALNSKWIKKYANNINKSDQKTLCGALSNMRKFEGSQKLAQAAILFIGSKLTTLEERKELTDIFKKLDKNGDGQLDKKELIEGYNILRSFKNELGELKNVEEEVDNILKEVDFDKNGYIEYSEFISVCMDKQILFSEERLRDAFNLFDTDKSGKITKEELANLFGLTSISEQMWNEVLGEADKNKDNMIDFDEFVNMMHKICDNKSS
Sequence of L-lactate dehydrogenase (Plasmodium falciparum (isolate CDC / Honduras)) (Q27743 whole entry, looked up): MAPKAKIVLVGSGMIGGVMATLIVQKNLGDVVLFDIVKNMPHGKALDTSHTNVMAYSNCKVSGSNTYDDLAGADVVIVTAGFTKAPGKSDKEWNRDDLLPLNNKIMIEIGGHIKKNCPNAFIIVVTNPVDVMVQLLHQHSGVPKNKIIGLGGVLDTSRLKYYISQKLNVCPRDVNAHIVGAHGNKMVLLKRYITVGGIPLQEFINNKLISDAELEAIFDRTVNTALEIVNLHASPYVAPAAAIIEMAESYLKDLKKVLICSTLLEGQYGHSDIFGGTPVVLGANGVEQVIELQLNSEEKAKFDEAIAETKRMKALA
Sequence of Protein kinase 7 (PK7), Plasmodium falciparum 3D7 (PF3D7_0213400) (Q7YTF7 1-343): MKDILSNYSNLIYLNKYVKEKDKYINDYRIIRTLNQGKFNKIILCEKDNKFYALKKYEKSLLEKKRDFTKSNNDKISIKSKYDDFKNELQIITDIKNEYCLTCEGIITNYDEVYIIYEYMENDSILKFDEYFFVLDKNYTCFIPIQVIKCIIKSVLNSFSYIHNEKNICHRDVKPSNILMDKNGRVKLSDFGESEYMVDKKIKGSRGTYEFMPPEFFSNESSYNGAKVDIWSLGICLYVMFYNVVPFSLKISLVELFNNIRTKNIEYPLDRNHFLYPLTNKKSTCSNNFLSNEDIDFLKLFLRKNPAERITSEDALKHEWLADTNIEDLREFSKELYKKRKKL

For orientation: remaining activity means the signal under treatment as a percentage of the control signal. Turning to `CC[C@H](C)C(=O)O[C@H]1C[C@@H](C)C=C2C=C[C@H](C)[C@H](CC[C@@H]3C[C@@H](O)CC(=O)O3)[C@H]21`, the fluorescence slope change in [1] was 166% (active). Also, the remaining activity in assay [2] was 113% (inactive). Further, the fold fluorescence in [3] is 4.35 [at 123.6 µM] (inactive).
For the molecule `Clc1cccc(Cl)c1NC1=NCCN1`, the fluorescence slope change in assay [1] is 110% (active). Besides, the z-score in assay [4] is 0.177 (inactive). Further, in assay [2], the remaining activity is 106% (inactive). In assay [3], the fold fluorescence is 4.6 [at 217.3 µM] (inactive).
One may read the AC50 as the concentration at which the activity in the assay is half-maximal. Regarding `CCC1(c2ccccc2)C(=O)NCNC1=O`, the remaining activity in assay [2] was 91.8% (inactive). The AC50 in [5] was 5.9 µM (active). For the same molecule, in assay [6], the call was inactive.
The term inhibition denotes the relative decrease from the control value, in per cent. As usually defined, the viability is a read-out of living cells in per cent, often relative to untreated cells. Regarding `CCN(CCO)CCCC(C)Nc1ccnc2cc(Cl)ccc12` (stereo not drawn), the growth inhibition in assay [7] was 0% (inactive); in [9], 99% (active). In addition, the inhibition in assay [8] was -1% (inactive). The parasite load remaining in assay [10] is 156% (inactive) and 84.1% (inactive). For the same molecule, in assay [10], the viability is 88.4% and 102%. The outcome in assay [11], in assay [12], in assay [13], in assay [5] and in [6] was inactive.
On to `O=C1CCC(N2C(=O)c3ccccc3C2=O)C(=O)N1` (stereo not drawn), for which, in assay [1], the fluorescence slope change was 58.2% (active). Besides, the remaining activity in assay [2] is 108% (inactive). Moreover, in assay [5], the call was inactive. The fold fluorescence in assay [3] was 3.34 [at 193.6 µM] (inactive).
For the molecule `NC12CC3CC(CC(C3)C1)C2`, the growth inhibition in [7] is -1% (inactive); in assay [9], 98% (active). Also, the inhibition in assay [8] is -7% (inactive). Moreover, the result in assay [11], in assay [12], in assay [13] and in assay [6] was inactive. Also, in assay [3], the fold fluorescence is 3.81 [at 330.6 µM] (inactive).
`CC[C@H]1CN2CCc3cc(OC)c(OC)cc3[C@@H]2C[C@@H]1C[C@H]1NCCc2cc(OC)c(OC)cc21`: the figures for the growth inhibition in [7] and in [9] were 99% (active) and 101% (active), respectively. Also, the inhibition in assay [8] is -3% (inactive). For the same molecule, in assay [10], the parasite load remaining is -66.8% (active). Moreover, in assay [10], the viability came out at 76.3%. For the same molecule, the result in assay [11], in assay [12] and in [13] was inactive. Moreover, the AC50 in assay [5] is 0.526 µM (active); in assay [6] it was 0.166 µM (active).
Regarding `Oc1ccc(/C=C/c2cc(O)cc(O)c2)cc1`, the fluorescence slope change in assay [1] is 28.4% (inactive). Also, in assay [4], the z-score is -0.145 (inactive). For the same molecule, in assay [2], the remaining activity was 117% (inactive). In addition, in assay [6], the outcome was inactive. The fold fluorescence in assay [3] was 7.05 [at 219.1 µM] (inactive).
For `CCCCCN=C(N)N/N=C/c1c[nH]c2ccc(OC)cc12`, the growth inhibition is 2% (inactive) in assay [7] and 86% (active) in assay [9]. Moreover, in [8], the inhibition is -6% (inactive). In addition, the parasite load remaining in assay [10] was 142% (inactive) and 119% (inactive). The viability in [10] is 84.9% and 86.2%. Besides, the result in assay [4], in [11], in assay [12] and in [13] was inactive. For the same molecule, the AC50 in assay [6] is 13.2 µM (active).
`CCOC(=O)[C@H](CCc1ccccc1)N[C@H]1CCc2ccccc2N(CC(=O)O)C1=O`: in assay [10], the parasite load remaining is 126% (inactive) and 36.1% (inactive) and 94.6% (inactive); the viability was 90.1% and 91.8% and 66.1%. Moreover, the z-score in assay [4] was -0.908 (inactive). The remaining activity in assay [2] was 104% (inactive). Moreover, the concentration at half-maximal activity (AC50) in assay [5] is 10.5 µM (active). Besides, the outcome in [6] was inactive.
